From article PMC5540273 (PLoS ONE, 2017) come the findings set out here.

Molecules are shown by their SMILES.
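Note: KINOMEscan kinase panel screen.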

The test system of the experiment is T1, NIM1.
T1 construct: gene MGC42105
The following applies: concentration: 1 μM, replicates: in singlicate; n = 1.
`FC(F)(F)c1ccc(/C=C/c2cncnc2Nc2ccc3[nH]c(Cc4ccccc4)nc3c2)cc1` [GW709199]: the “%Inh” value came to 0%.

As to `COc1ccc(Nc2nccc(NCCNC(=O)c3cc4ccccc4s3)n2)cc1` [GSK1379896], the “%Inh” value came out at 4%.

Regarding `Cl.Cl.NCC(NCc1ccc(-c2ccnc3[nH]ccc23)s1)c1ccccc1` (stereo not shown) [GSK1321565], the “%Inh” value is 0%.

In the case of `O=C(Nc1cccc(-c2nn3ncccc3c2-c2ccnc(Nc3ccccc3)n2)c1)c1c(F)cccc1F` [GSK198271], the “%Inh” value came to 4%.

Take `Cn1cc(-c2ccc3c(c2)CCN3C(=O)Cc2cccc(F)c2)c2c(N)ncnc21` [GSK2603358]: the “%Inh” value stood at 24%.

In the case of `Nc1ncc(-c2cccnc2)c2scc(-c3ccc4c(c3)CCN4C(=O)Cc3ccccc3)c12` [GSK683281], the “%Inh” value stood at 11%.

Consider `COC(=O)Nc1nc2cc(Oc3ccc(NC(=O)Nc4cc(C(F)(F)F)ccc4F)cn3)ccc2[nH]1.Cl.Cl` [GW681170], for which the “%Inh” value is 27%.

On to `CCn1c(-c2nonc2N)nc2c(C#CC(C)(C)O)nc(OC[C@H](N)c3ccccc3)cc21` [GSK943949], for which the “%Inh” value is given as 0%.

As for `COc1ccc(Nc2nccc(N3CCC(NC(=O)Nc4cccc(OC)c4)C3)n2)cc1` (stereo not shown) [GSK1379742], the “%Inh” value was found to be 22%.

Take `O=C(Nc1cccc(Oc2ccc3nc(NC(=O)C4CC4)cn3n2)c1)c1ccccc1C(F)(F)F`: the “%Inh” value is on record as 0%.

For `Fc1ccc(-c2ncn(C3CCNCC3)c2-c2ccnc(Oc3ccc(-c4ccccc4)cc3)n2)cc1` [SB-245391], the “%Inh” value is on record as 42%.

As to `CC(=O)Nc1nc2cnc(Nc3cc(NC(=O)c4cccc(C5(C#N)CC5)c4Cl)ccc3C)nc2s1`, the “%Inh” value was 6%.

Take `Clc1ccc(-c2nn3ncccc3c2-c2ccnc(Nc3ccc4c(c3)OCCO4)n2)cc1` [GW829116]: the “%Inh” value is 0%.

As for `O=C(Nc1ccccc1F)NC1CCN(c2ccnc(Nc3ccc(F)cc3)n2)CC1` [GSK1379800], the “%Inh” value is recorded as 32%.

For the molecule `c1ccc(-c2cnc3nccnn23)cc1` [AH20685], the “%Inh” value came to 0%.

In the case of `COc1cc2c(cc1OCCN1CCNCC1)ncc1c3ccc(C#N)cc3[nH]c21`, the “%Inh” value amounted to 66%.

On to `COc1cccc(C2=C(Nc3ccc(Cl)c(C(=O)O)c3)C(=O)NC2=O)c1` [SB-390769], for which the “%Inh” value stood at 100%.

For `O=C(O)C(F)(F)F.O=C(O)C(F)(F)F.O=c1[nH]ccc2nc(N[C@@H]3CCCNC3)nc(Nc3ccc(S(=O)(=O)N4CCOCC4)cc3)c12` [GSK2177277], the “%Inh” value is reported as 95.7%.

As for `COc1cccc(NC(=O)NC2CCN(c3ccnc(Nc4cc(OC)c(OC)c(OC)c4)n3)C2)c1` (stereo not shown) [GSK1379763], the “%Inh” value amounted to 15%.

For `O=c1[nH]cc(-c2ccc(N3CCOCC3)cc2)c2sc(-c3cn[nH]c3)cc12` [GSK2276055], the “%Inh” value is on record as 30%.

As for `Nc1ncc(-c2ccc3nccc(-c4ccncc4)c3c2)cc1S(=O)(=O)N1CCOCC1` [GSK1627798], the “%Inh” value was found to be 0%.

`Cl.c1ccc(-c2ccc3c(Nc4ccc5[nH]ncc5c4)ccnc3c2)nc1` [GW440137]: the “%Inh” value turned out to be 14%.

With `Cc1ccc(C)c(NC(=O)NC2CCN(c3ccnc(Nc4ccc(F)cc4)n3)C2)c1` (stereo not shown) [GSK1379720], the “%Inh” value is 43%.

In the case of `Cl.Cl.NCC(NC(=O)c1cc(-c2ccccc2)c(-c2ccnc3[nH]ccc23)s1)c1ccccc1` (stereo not shown) [GSK1321561], the “%Inh” value turned out to be 50%.

Regarding `Cc1occc1-c1ncc(OC[C@@H](N)Cc2c[nH]c3ccccc23)cc1-c1ccc2[nH]nc(C)c2c1.O=C(O)C(F)(F)F` [GSK682037], the “%Inh” value was determined as 33%.

Regarding `CN(c1ccc(NC(=O)Nc2cc(C(F)(F)F)ccc2F)cc1)c1ccnc(Nc2ccc(S(N)(=O)=O)cc2)n1` [GW809893], the “%Inh” value was 0%.

As to `CC(C)c1nc(-c2cccc(NS(=O)(=O)c3c(F)cccc3F)c2F)c(-c2ccnc(Nc3ccc(N4CCOCC4)nc3)n2)s1` [GSK2008607], the “%Inh” value was 1%.

On to `Cc1cccc(Nc2nc(N[C@H]3CCNC3)ncc2C(N)=O)c1.Cl` [GSK2197149], for which the “%Inh” value amounted to 11%.

As for `COc1cccc(C(=O)Nc2cccc(Oc3ccc4nc(NC(=O)C5CC5)cn4n3)c2)c1`, the “%Inh” value came to 0%.

With `Cl.c1ccc(-c2ccc3c(Nc4ccc5[nH]ccc5c4)ccnc3c2)nc1` [GW440138], the “%Inh” value was 29%.

Take `CC(=O)N1CCN(c2ccc(Nc3nccc(-c4sc(C(C)C)nc4-c4cccc(NS(=O)(=O)c5cccc(Cl)c5)c4)n3)cn2)CC1` [GSK1660437]: the “%Inh” value stood at 0%.

Regarding `CCn1c(-c2nonc2N)nc2c(C#CC(C)(C)O)ncc(OCCCCN)c21.O=C(O)C(F)(F)F.O=C(O)C(F)(F)F` [GSK507274], the “%Inh” value worked out at 29%.

`O=C(Nc1cccc(-c2nn3ccccc3c2-c2ccnc(Nc3cccc(C(F)(F)F)c3)n2)c1)c1c(F)cccc1F` [GSK292658]: the “%Inh” value was found to be 2%.

As for `O=C(NC1CCN(c2ccnc(Nc3ccc(F)cc3)n2)C1)c1cc2ccccc2s1` (stereo not shown) [GSK1379716], the “%Inh” value is 34%.

As to `COc1cc(Nc2nccc(-c3c(-c4cccc(NC(=O)c5c(F)cccc5F)c4)nn4ncccc34)n2)cc(OC)c1OC` [GSK327238], the “%Inh” value is listed as 0%.

Turning to `COc1cccc(-c2ccc3c(NC(=O)C4CC4)n[nH]c3n2)c1` [SB-710903], the “%Inh” value is reported as 46%.

As for `Cn1cc(-c2ccc3c(c2)CCN3C(=O)Cc2cccc(Cl)c2)c2c(N)ncnc21` [GSK2606590], the “%Inh” value came to 0%.
